# Several values for one entry are separate records, joined by “and”; a condition that tells them apart may be missing. Equal entries are not always repeated. About 83,000 compounds went through this panel and 20% of them were active in at least one assay; those are over-represented in the sample as a whole.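 Method: cells in 96-well plates; compound added at one concentration; 48 h incubation; percent growth measured; values under 10 scored active.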 Activity calls are given as the source filed them.
# Assays:
# Test in all cases: NCI-60 one-dose screen, 48 h (100 = growth as untreated, 0 = no growth, -100 = all killed)
# [1] = tested on: NCI-H23 lung
# [2] = tested on: NCI-H226 lung
# [3] = tested on: NCI-H322M lung
# [4] = tested on: HOP-62 NSCLC
# [5] = tested on: NCI-H460 lung
# [6] = tested on: HOP-92 NSCLC
# [7] = tested on: NCI-H522 lung
# [8] = tested on: A549/ATCC NSCLC
# [9] = tested on: 786-0 renal
# [10] = tested on: COLO 205 colon
smiles,measurement,setting,value
O=C(Nc1c(Cl)cccc1Cl)Oc1cccc2cccnc12,growth,[1]; 10 µM,36.5% (inactive)
same,growth,[1]; 100 µM,20.2% (inactive)
same,growth,[2]; 10 µM,66.1% (inactive)
same,growth,[2]; 100 µM,13.9% (inactive)
same,growth,[3]; 10 µM,23.7% (inactive)
same,growth,[3]; 100 µM,25% (inactive)
same,growth,[4]; 10 µM,47.5% (inactive)
same,growth,[4]; 100 µM,28.8% (inactive)
same,growth,[5]; 10 µM,27.1% (inactive)
same,growth,[5]; 100 µM,9% (active)
same,growth,[6]; 10 µM,53.2% (inactive)
same,growth,[6]; 100 µM,23.2% (inactive)
same,growth,[7]; 10 µM unless noted,-4.33% [100 µM] (active)
same,growth,[8]; 10 µM,38% (inactive)
same,growth,[8]; 100 µM,18.2% (inactive)
same,growth,[9]; 10 µM,72% (inactive)
same,growth,[9]; 100 µM,31.3% (inactive)
same,growth,[10]; 10 µM,52.4% (inactive)
same,growth,[10]; 100 µM,92.8% (inactive)
COc1ccc(-c2cscc2N)cc1,growth,[1]; 10 µM,79.4% (inactive)
same,growth,[1]; 100 µM,74.2% (inactive)
same,growth,[2]; 10 µM,106% (inactive)
same,growth,[2]; 100 µM,86.6% (inactive)
same,growth,[3]; 10 µM,95.6% (inactive)
same,growth,[3]; 100 µM,73.9% (inactive)
same,growth,[4]; 10 µM,55.8% (inactive)
same,growth,[4]; 100 µM,57.6% (inactive)
same,growth,[5]; 10 µM,83.5% (inactive)
same,growth,[5]; 100 µM,33.8% (inactive)
same,growth,[6]; 10 µM unless noted,68.7% [100 µM] (inactive)
same,growth,[8]; 10 µM,76.7% (inactive)
same,growth,[8]; 100 µM,46.1% (inactive)
same,growth,[9]; 10 µM,98.6% (inactive)
same,growth,[9]; 100 µM,37.1% (inactive)
same,growth,[10]; 10 µM,78% (inactive)
same,growth,[10]; 100 µM,-68.1% (active)
CC(=O)ON=C1C=CC(=C(C#N)c2ccccc2)C=C1,growth,[1]; 10 µM unless noted,91.7% (inactive)
same,growth,[2]; 10 µM unless noted,66.8% (inactive)
same,growth,[3]; 10 µM unless noted,94.8% (inactive)
same,growth,[4]; 10 µM unless noted,55.1% (inactive)
same,growth,[5]; 10 µM unless noted,4.7% (active)
same,growth,[6]; 10 µM unless noted,33.1% (inactive)
same,growth,[7]; 10 µM unless noted,-24.2% (active)
same,growth,[8]; 10 µM unless noted,32.2% (inactive)
same,growth,[9]; 10 µM unless noted,15.4% (inactive)
same,growth,[10]; 10 µM unless noted,90.6% (inactive)
O=C(O)c1c(Cl)c(Cl)c(Cl)c(Cl)c1-c1c2cc(I)c(=O)c(I)c-2oc2c(I)c(O)c(I)cc12,growth,[1]; 10 µM,103% (inactive) and 91.8% (inactive) and 101% (inactive)
same,growth,[1]; 100 µM,-60% (active)
same,growth,[2]; 10 µM,113% (inactive) and 99.1% (inactive) and 94.4% (inactive)
same,growth,[2]; 100 µM,25.9% (inactive)
same,growth,[3]; 10 µM,108% (inactive) and 109% (inactive) and 78.1% (inactive)
same,growth,[3]; 100 µM,36.3% (inactive)
same,growth,[4]; 10 µM,108% (inactive) and 104% (inactive) and 125% (inactive)
same,growth,[4]; 100 µM,-66.5% (active)
same,growth,[5]; 10 µM,102% (inactive) and 115% (inactive) and 98.1% (inactive)
same,growth,[5]; 100 µM,98.8% (inactive)
same,growth,[6]; 10 µM,125% (inactive) and 43.3% (inactive) and -9.83% (active)
same,growth,[6]; 100 µM,-22.3% (active)
same,growth,[7]; 10 µM,107% (inactive) and 97.2% (inactive) and 57% (inactive)
same,growth,[7]; 100 µM,-61% (active)
same,growth,[8]; 10 µM,103% (inactive) and 106% (inactive) and 96.4% (inactive)
same,growth,[8]; 100 µM,25.2% (inactive)
same,growth,[9]; 10 µM,109% (inactive) and 115% (inactive) and 112% (inactive)
same,growth,[9]; 100 µM,8.48% (active)
same,growth,[10]; 10 µM,121% (inactive) and 108% (inactive) and 119% (inactive)
same,growth,[10]; 100 µM,-59.9% (active)
CN(Cc1cnc2nc(N)nc(N)c2n1)c1ccc(C(=O)NC(CCC(=O)O)C(=O)O)cc1 (stereo unspecified),growth,[1]; 10 µM unless noted,23.4% (inactive)
same,growth,[2]; 10 µM unless noted,30.2% (inactive)
same,growth,[3]; 10 µM unless noted,48.6% (inactive)
same,growth,[4]; 10 µM unless noted,43% (inactive)
same,growth,[5]; 10 µM unless noted,16.4% (inactive)
same,growth,[6]; 10 µM unless noted,37.1% (inactive)
same,growth,[7]; 10 µM unless noted,29.2% (inactive)
same,growth,[8]; 10 µM unless noted,19.8% (inactive)
same,growth,[9]; 10 µM unless noted,13.7% (inactive)
same,growth,[10]; 10 µM unless noted,58.5% (inactive)
Cc1cc2nc(CS)[nH]c2cc1C,growth,[1]; 10 µM unless noted,97.1% (inactive)
same,growth,[2]; 10 µM unless noted,93.1% (inactive)
same,growth,[3]; 10 µM unless noted,76.4% (inactive)
same,growth,[4]; 10 µM unless noted,92.7% (inactive)
same,growth,[5]; 10 µM unless noted,93% (inactive)
same,growth,[6]; 10 µM unless noted,88.9% (inactive)
same,growth,[7]; 10 µM unless noted,74.7% (inactive)
same,growth,[8]; 10 µM unless noted,94.2% (inactive)
same,growth,[9]; 10 µM unless noted,81.6% (inactive)
same,growth,[10]; 10 µM unless noted,90.3% (inactive)
N#CSCc1ccc(CSC#N)c(Cl)c1,growth,[1]; 10 µM unless noted,85.1% (inactive)
same,growth,[2]; 10 µM unless noted,93.1% (inactive)
same,growth,[3]; 10 µM unless noted,106% (inactive)
same,growth,[4]; 10 µM unless noted,129% (inactive)
same,growth,[5]; 10 µM unless noted,75.5% (inactive)
same,growth,[6]; 10 µM unless noted,4.78% (active)
same,growth,[7]; 10 µM unless noted,15.7% (inactive)
same,growth,[8]; 10 µM unless noted,75.8% (inactive)
same,growth,[9]; 10 µM unless noted,73.2% (inactive)
same,growth,[10]; 10 µM unless noted,45% (inactive)
CN1c2ccccc2C(C)(C)C12C=Cc1cc(O)ccc1O2 (stereo unspecified),growth,[1]; 10 µM unless noted,52.3% (inactive)
same,growth,[2]; 10 µM unless noted,89% (inactive)
same,growth,[3]; 10 µM unless noted,109% (inactive)
same,growth,[4]; 10 µM unless noted,82.8% (inactive)
same,growth,[5]; 10 µM unless noted,67.9% (inactive)
same,growth,[6]; 10 µM unless noted,-6.47% (active)
same,growth,[7]; 10 µM unless noted,-15.6% (active)
same,growth,[8]; 10 µM unless noted,75.2% (inactive)
same,growth,[9]; 10 µM unless noted,87.1% (inactive)
same,growth,[10]; 10 µM unless noted,78.2% (inactive)
Cc1ccc(N=C=C(c2ccccc2)c2ccccc2)cc1,growth,[1]; 10 µM unless noted,81% (inactive)
same,growth,[2]; 10 µM unless noted,90.3% (inactive)
same,growth,[3]; 10 µM unless noted,98.1% (inactive)
same,growth,[4]; 10 µM unless noted,104% (inactive)
same,growth,[5]; 10 µM unless noted,97.3% (inactive)
same,growth,[6]; 10 µM unless noted,79.2% (inactive)
same,growth,[7]; 10 µM unless noted,76% (inactive)
same,growth,[8]; 10 µM unless noted,97.5% (inactive)
same,growth,[9]; 10 µM unless noted,70.1% (inactive)
same,growth,[10]; 10 µM unless noted,114% (inactive)
C=CCOc1ccc(N=NC(C#N)C#N)cc1,growth,[1]; 10 µM unless noted,75.7% (inactive)
same,growth,[2]; 10 µM unless noted,84.5% (inactive)
same,growth,[3]; 10 µM unless noted,93% (inactive)
same,growth,[4]; 10 µM unless noted,52.3% (inactive)
same,growth,[5]; 10 µM unless noted,104% (inactive)
same,growth,[6]; 10 µM unless noted,-13.1% (active)
same,growth,[7]; 10 µM unless noted,-12.9% (active)
same,growth,[8]; 10 µM unless noted,86.3% (inactive)
same,growth,[9]; 10 µM unless noted,78.8% (inactive)
same,growth,[10]; 10 µM unless noted,22.1% (inactive)
CCOC(=O)c1c(C)[nH]c(CO)c1C,growth,[1]; 10 µM unless noted,99.1% (inactive)
same,growth,[2]; 10 µM unless noted,114% (inactive)
same,growth,[3]; 10 µM unless noted,94.9% (inactive)
same,growth,[4]; 10 µM unless noted,93.9% (inactive)
same,growth,[5]; 10 µM unless noted,110% (inactive)
same,growth,[6]; 10 µM unless noted,101% (inactive)
same,growth,[7]; 10 µM unless noted,84.3% (inactive)
same,growth,[8]; 10 µM unless noted,90.7% (inactive)
same,growth,[9]; 10 µM unless noted,106% (inactive)
same,growth,[10]; 10 µM unless noted,104% (inactive)

# Reference: PubChem BioAssay (NCI)
